# Measured values from the supplement of paper PMC11732987, “Enantioselective OTUD7B fragment discovery through chemoproteomics screening and high-throughput optimisation” (Communications Chemistry, 2025).
# Values without a mark were called inactive.
# Compound: ClCC(=O)N1CCCC1=O
# Test: log2 ratio of Biotin-Ahx-Ub-VS probe labelling (fragment/DMSO); higher = less target engagement (more negative = stronger competition), active = hit call of the paper (q ≤ 0.05, log2 ratio ≤ -1)
# Settings: compound concentration: 200 uM; treatment time: 3 h
# Experimental: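 Competitive ABPP in HEK293T cell lysate. Lysates were treated with each chloroacetamide fragment at 200 µM for 3 h, then with Biotin-Ahx-Ub-VS (0.5 µM, 1 h), NeutrAvidin-enriched and analysed by diaPASEF LC-MS/MS. Protein LFQ was median-normalised; average log2 ratio is fragment/DMSO from an unpaired t-test (n=3 treated, n=44 DMSO). Hits: q ≤ 0.05, log2 ratio ≤ -1, unique peptides ≥ 2.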
# Sequence of UniProt Q9P2H5 (Q9P2H5 whole entry): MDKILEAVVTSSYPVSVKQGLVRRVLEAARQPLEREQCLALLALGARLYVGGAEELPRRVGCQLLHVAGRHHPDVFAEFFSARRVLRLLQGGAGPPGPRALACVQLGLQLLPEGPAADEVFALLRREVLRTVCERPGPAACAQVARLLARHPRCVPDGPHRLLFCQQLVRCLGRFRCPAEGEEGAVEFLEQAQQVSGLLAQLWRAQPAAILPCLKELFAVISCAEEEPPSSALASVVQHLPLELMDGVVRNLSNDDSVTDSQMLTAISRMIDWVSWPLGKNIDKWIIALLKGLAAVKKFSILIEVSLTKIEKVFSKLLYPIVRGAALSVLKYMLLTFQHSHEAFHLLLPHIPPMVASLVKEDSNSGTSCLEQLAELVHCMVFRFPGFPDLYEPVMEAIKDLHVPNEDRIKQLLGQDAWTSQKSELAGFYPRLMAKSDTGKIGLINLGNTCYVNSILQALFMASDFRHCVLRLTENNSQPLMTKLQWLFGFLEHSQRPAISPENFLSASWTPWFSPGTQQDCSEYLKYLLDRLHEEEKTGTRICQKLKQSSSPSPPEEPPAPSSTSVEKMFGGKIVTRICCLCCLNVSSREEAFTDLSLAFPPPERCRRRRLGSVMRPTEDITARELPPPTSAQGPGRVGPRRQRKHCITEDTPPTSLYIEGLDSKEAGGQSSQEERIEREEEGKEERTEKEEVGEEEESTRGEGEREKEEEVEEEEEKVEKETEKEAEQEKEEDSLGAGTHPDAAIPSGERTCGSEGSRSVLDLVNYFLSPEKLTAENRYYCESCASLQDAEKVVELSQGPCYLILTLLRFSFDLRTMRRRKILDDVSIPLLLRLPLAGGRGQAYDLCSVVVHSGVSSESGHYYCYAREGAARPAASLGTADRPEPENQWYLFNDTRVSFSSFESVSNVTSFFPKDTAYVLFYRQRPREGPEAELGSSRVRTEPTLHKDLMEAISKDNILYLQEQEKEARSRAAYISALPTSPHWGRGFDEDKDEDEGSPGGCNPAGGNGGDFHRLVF
# Sequence of UniProt Q5VVQ6 (Q5VVQ6 whole entry): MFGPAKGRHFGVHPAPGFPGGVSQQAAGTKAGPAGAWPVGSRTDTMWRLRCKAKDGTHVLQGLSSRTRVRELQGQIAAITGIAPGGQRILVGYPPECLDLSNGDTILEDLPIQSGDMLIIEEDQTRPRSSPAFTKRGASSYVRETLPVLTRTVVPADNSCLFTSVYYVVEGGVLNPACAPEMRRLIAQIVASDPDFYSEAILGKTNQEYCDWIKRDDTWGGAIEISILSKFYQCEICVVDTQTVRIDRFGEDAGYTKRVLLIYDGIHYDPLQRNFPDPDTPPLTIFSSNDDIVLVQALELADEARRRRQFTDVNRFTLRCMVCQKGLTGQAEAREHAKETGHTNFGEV
# Sequence of UniProt P62068 (P62068 whole entry): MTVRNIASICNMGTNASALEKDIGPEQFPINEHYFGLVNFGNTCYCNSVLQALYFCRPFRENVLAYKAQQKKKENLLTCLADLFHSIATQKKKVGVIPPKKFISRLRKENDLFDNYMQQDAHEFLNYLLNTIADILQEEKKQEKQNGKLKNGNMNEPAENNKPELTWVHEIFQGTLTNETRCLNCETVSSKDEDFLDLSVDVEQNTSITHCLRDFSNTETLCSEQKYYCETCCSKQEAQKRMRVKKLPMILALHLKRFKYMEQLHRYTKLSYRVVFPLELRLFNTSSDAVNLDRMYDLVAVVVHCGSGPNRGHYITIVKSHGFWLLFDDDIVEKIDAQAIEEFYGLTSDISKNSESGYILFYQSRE
# Sequence of UniProt Q96G74 (Q96G74 whole entry): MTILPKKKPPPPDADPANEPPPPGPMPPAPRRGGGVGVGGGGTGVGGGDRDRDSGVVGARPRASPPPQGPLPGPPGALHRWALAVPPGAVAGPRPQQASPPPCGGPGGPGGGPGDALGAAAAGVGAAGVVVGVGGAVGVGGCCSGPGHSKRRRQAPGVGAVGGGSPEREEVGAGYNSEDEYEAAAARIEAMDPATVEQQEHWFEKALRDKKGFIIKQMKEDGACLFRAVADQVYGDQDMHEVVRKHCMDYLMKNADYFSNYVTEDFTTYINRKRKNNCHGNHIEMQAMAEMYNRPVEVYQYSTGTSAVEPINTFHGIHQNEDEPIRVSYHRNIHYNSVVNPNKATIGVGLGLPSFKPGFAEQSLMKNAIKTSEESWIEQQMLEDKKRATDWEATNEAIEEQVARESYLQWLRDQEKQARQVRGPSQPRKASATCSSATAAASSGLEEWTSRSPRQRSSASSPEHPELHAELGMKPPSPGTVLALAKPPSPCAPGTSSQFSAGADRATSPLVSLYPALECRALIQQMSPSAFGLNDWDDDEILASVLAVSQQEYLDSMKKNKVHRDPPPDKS
# Sequence of UniProt O00487 (O00487 whole entry): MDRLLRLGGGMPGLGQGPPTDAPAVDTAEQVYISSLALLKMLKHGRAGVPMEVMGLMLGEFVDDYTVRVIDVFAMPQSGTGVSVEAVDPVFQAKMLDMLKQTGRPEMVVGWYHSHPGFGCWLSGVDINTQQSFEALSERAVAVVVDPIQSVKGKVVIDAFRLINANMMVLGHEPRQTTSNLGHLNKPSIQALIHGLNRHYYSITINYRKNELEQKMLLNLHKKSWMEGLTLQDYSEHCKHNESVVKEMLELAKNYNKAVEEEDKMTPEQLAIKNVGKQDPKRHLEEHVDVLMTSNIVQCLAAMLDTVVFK
# Sequence of UniProt Q9Y4E8 (Q9Y4E8 whole entry): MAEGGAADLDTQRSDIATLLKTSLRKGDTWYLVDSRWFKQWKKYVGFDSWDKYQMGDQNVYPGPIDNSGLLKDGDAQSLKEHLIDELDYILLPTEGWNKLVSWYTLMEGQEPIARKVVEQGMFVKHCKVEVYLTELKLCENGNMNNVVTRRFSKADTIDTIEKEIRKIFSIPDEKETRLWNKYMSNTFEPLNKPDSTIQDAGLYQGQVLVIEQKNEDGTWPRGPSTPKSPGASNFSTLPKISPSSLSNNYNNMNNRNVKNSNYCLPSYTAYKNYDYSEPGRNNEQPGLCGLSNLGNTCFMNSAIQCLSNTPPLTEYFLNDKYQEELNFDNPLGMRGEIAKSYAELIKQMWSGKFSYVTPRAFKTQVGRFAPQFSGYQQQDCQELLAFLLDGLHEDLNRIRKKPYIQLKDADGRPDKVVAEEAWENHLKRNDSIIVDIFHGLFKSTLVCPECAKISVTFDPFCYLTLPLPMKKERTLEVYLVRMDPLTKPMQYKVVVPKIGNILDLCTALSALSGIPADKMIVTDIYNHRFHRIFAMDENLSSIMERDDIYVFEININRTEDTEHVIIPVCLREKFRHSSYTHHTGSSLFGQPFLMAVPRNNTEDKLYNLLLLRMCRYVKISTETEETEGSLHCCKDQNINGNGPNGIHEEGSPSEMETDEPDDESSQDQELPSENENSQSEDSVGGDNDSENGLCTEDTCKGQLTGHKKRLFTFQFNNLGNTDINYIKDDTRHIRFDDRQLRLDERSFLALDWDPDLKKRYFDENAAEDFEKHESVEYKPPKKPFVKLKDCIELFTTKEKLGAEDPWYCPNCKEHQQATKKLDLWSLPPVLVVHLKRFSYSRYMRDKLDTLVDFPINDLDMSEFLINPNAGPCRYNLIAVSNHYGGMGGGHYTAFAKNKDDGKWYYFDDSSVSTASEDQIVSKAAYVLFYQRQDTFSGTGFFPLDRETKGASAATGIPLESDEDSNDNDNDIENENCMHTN
# Sequence of UniProt O94966 (O94966 whole entry): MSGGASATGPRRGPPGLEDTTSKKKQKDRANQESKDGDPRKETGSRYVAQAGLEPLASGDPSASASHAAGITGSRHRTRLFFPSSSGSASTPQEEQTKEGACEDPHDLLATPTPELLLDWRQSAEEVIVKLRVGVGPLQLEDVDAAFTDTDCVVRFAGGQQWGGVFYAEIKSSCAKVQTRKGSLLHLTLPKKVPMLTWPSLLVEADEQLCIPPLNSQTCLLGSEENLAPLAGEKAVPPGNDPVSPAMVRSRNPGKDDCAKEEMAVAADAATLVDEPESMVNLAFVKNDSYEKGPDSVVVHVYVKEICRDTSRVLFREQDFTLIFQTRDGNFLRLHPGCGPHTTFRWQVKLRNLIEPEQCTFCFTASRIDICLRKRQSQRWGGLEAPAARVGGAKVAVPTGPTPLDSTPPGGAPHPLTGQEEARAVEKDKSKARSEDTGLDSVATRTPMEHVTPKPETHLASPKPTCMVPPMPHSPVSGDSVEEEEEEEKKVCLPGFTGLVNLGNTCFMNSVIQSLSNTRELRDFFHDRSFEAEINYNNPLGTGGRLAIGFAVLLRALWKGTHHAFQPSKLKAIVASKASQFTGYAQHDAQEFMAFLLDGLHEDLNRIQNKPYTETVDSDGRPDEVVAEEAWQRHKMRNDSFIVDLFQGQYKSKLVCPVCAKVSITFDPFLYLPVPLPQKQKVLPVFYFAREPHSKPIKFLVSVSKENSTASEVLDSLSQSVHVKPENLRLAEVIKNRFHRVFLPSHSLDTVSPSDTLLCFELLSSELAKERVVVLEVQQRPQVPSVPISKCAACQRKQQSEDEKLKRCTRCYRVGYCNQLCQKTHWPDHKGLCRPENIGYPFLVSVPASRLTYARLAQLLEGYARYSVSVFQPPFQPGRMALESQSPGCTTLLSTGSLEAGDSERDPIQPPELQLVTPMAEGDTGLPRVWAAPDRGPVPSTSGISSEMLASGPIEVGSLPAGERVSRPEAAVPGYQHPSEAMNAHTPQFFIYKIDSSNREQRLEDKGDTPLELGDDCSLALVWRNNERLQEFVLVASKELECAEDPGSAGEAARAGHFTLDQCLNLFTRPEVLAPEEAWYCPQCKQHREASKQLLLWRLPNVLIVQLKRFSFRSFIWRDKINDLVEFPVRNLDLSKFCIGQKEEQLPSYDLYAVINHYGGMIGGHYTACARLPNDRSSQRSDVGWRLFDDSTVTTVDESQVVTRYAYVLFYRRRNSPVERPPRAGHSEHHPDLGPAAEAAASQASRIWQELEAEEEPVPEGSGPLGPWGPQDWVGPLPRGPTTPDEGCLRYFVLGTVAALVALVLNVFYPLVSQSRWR
row,Target,log2 ratio of Biotin-Ahx-Ub-VS probe labelling
1,USP10 (UniProt Q14694),-0.0833
2,UniProt P51784,-0.126
3,OTUD5 (UniProt Q96G74),-0.377
4,USP46 (UniProt P62068),-0.141
5,UniProt Q8TE49,-0.249
6,UCHL1 (UniProt P09936),-0.746
7,USP7 (UniProt Q93009),-0.135
8,USP16 (UniProt Q9Y5T5),-0.298
9,PRPF8 (UniProt Q6P2Q9),0.106
10,USP36 (UniProt Q9P275),-0.0906
11,USP8 (UniProt P40818),-0.417
12,USP5 (UniProt P45974),-0.246
13,USP28 (UniProt Q96RU2),-0.413
14,USP47 (UniProt Q96K76),-0.175
15,USP34 (UniProt Q70CQ2),-0.582
16,UCHL5 (UniProt Q9Y5K5),-0.166
17,COPS5 (UniProt Q92905),0.159
18,OTUD4 (UniProt Q01804),-0.294
19,USP42 (UniProt Q9H9J4),-0.218
20,OTUB1 (UniProt Q96FW1),-0.0612

row,Target,log2 ratio of Biotin-Ahx-Ub-VS probe labelling
1,USP15 (UniProt Q9Y4E8),-0.378
2,UniProt Q9P2H5,-0.151
3,UniProt O00487,0.00332
4,EIF3F (UniProt O00303),-0.166
5,OTUD6B (UniProt Q8N6M0),-0.48
6,USP54 (UniProt Q70EL1),-0.396
7,EIF3H (UniProt O15372),0.0752
8,VCPIP1 (UniProt Q96JH7),-0.53
9,UniProt O00507,-0.733
10,USP25 (UniProt Q9UHP3),-0.183
11,USP19 (UniProt O94966),-0.376
12,USP22 (UniProt Q9UPT9),-0.616
13,USP4 (UniProt Q13107),-0.146
14,PSMD7 (UniProt P51665),-0.274
15,BAP1 (UniProt Q92560),-0.142
16,USP39 (UniProt Q53GS9),0.0278
17,YOD1 (UniProt Q5VVQ6),-0.311
18,USP9X (UniProt Q93008),-0.16
19,OTUD7B (UniProt Q6GQQ9),-0.251
20,ALG13 (UniProt Q9NP73),0.188
